According to the supplement of paper PMC11417369:
± gives the standard deviation of the averaged measurements. Whole data set: some 25,000 sequences, median “ln(normalized median fluorescence intensity)” near 7.9, cut for the highest 2% near 11. The full list was thinned out, with the highest values kept by preference.

System: PfAP2-I AP2 domain 3 (GST-tagged)
Test: gcPBM binding intensity (ln(normalized median fluorescence intensity)); higher = stronger DNA binding
In short: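 The binding buffer was 1× PBS containing 1% milk, 0.2 mg/ml BSA, 0.5% salmon testes DNA and 0.03% Triton X-100. In it, GST-tagged P. falciparum DNA-binding domains expressed in E. coli were applied for 1 h to an Agilent 4 × 180k array of primer-extended double-stranded 36-bp intergenic genomic probes plus negative controls. Binding intensity, read with Alexa488 anti-GST antibody and a 488 nm scan, is the highest Masliner-normalised natural-log median intensity across replicate spots of either probe orientation.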

| Sequence | gcPBM binding intensity (ln) |
| --- | --- |
| ATAATAATAAAATATATATACAAAGGTGAAATTATA [TGCATGCA_negctrl_site197] | 7.96 ± 0.58 |
| AAAATATAATATAATGCACACATAAAACAAAAAAAA [CACACA_site8989] | 10.7 ± 0.67 |
| AATATTTTAATGCACACACACAAAAAAAAAAAAAAA [CACACA_site7374] | 11.5 ± 0.73 |
| TATACGGACTCTAAGTGTACTTAAAATAATTCAAAC [XGTACX_site3606] | 7.75 ± 0.53 |
| AAAAGCACCGTTCGTTGTACACTGAAACACTTTTGT [XGTACX_site199] | 8.2 ± 0.76 |
| AAAAAAAAAAAAAGTGCACACTTTTAATATAAATAT [CACACA_site3314] | 10 ± 0.35 |
| GTGCAAAATATTTTTACACACAAATTTTTACAACAG [CACACA_site3357] | 9.99 ± 0.63 |
| TATATTGCAAAAAGTACACACATAAATAAATACATA [CACACA_site6589] | 8.2 ± 0.24 |
| AAAAAATTAAATAATTACAAAAAAATAAAATAAAAA [GTGCAC_negctrl_site638] | 7.5 ± 0.59 |
| TACCTTTTTTATGTTGCACACTGGGATGTTTTCTAA [CACACA_site1653] | 9.51 ± 0.15 |
| TTTTTAATCAGAAATATTTATTAAAGAATTTTATAG [GTGCAC_negctrl_site725] | 7.32 ± 0.34 |
| TCTTTTACAAAAGCTATAACATTCACCACATTATAA [GTGCAC_negctrl_site133] | 7.68 ± 0.65 |
| CTACCTTTAATATATACACACACATAAAAAAAATAT [CACACA_site8548] | 8.05 ± 0.28 |
| ATTTCTTTTTTATTGAGTACATATGACCATGTTCAA [XGTACX_site5365] | 8.14 ± 0.38 |
| ATTGAACACATCTATGCATGCACGGAAAAAAGTACA [TGCATGCA_site401] | 11 ± 0.28 |
| ATATATATATATATAGTGCATAAAATAAGTTTCTAA | 10.8 ± 0.21 |
| AATGTAACAACTTTTTGTACTTAAGAAATAATAAAT [XGTACX_site3310] | 7.64 ± 0.61 |
| TTAACAAAATTTTTAACACACAAAAAAAAAAAAAAA [CACACA_site1828] | 8.2 ± 0.8 |
| TATAGGTATATATAAGTGCAATATATATGTATATAC [GTGCAC_site9427] | 10.9 ± 0.41 |
| GTTAATCACCATGTGGTGCATATAAGGGCATATTAT [GTGCAC_site9748] | 11 ± 0.55 |
| TATATATATATATGTGCACACATAAAGATATTATTT [CACACA_site3734] | 10.18 ± 0.021 |
| TTTTTTTTTTCTTTTTGTACATATTCATAACAAGTA [XGTACX_site2784] | 8.12 ± 0.5 |
| AAAAAAAAAATTTAGGTGCATACAAATAAATTATAT [GTGCAC_site9521] | 10.2 ± 0.48 |

| Sequence | gcPBM binding intensity (ln) |
| --- | --- |
| AAATAATATTGAAAAGTGCATATTTTTGTTGATATA | 9.15 ± 0.21 |
| TATATATATATGTGCACACATAAAGATATTATTTTT [CACACA_site3733] | 10.2 ± 0.042 |
| AATATAATTATATGTGGTACAGAAATAATATAAAAT [XGTACX_site2366] | 8.22 ± 0.52 |
| AAATATTTGTGTGGTTGTACTATAATGATAAAAATA [XGTACX_site7703] | 8.14 ± 0.42 |
| ATCGTGTTAAATGTTGTGCACATATAAATTACAAAA [GTGCAC_site9822] | 10.605 ± 0.007 |
| CAGCTCTTAAAAATTACACACATATACACATATATA [CACACA_site9073] | 7.5 ± 0.54 |
| ACAAAAAAATAAGGTGCACACAAAAAAAAAAAAAAA [CACACA_site8171] | 10.7 ± 0.76 |
| ATCCTGAACAGAATATGTATAAACAGAAGGAAACAA [CACACA_negctrl_site1805] | 7.92 ± 0.54 |
| GGTTATATATTTTTTGCACACCAAAAAAGAGAATAT [CACACA_site2731] | 9.56 ± 0.14 |
| GAAAATAAAATATTAGTGCATTATTTGATCAATAAT | 11.3 ± 0.73 |
| CATTAATTTAATAAATGTACATAAAATATATATTAT [XGTACX_site8085] | 7.89 ± 0.36 |
| ATAGATATACATATCACACATATATATATATATATA [CACACA_site4985] | 9.19 ± 0.65 |
| CTTTATAAAATAAGAGTGCGTTATATTGAATTGTAT [GTGCAC_site9390] | 10.9 ± 0.6 |
| ATAATATTTTATATAGTGCATTTGCTCATTATATAT [GTGCAC_site9528] | 9.85 ± 0.45 |
| TTTCACCATATAAACGTGCACACTACAAAAATATAT [CACACA_site2547] | 11.1 ± 0.35 |
| TGTAATAATTATTGCACGCACACAAAAACCTATAGA [CACACA_site2932] | 10.8 ± 0.88 |
| TTCAAAATAAAAAATTCACACACATATATATATATA [CACACA_site8653] | 9.28 ± 0.39 |
| TATATAAATTAACCAGTGCATTATTTGGAAATTATT | 11.1 ± 0.59 |
| TAAAAAATAAAATACACACACATATTTATATTTATA [CACACA_site6737] | 7.41 ± 0.4 |
| AAAGAAATTATTTGTTGTACATATGTTATTTTTTTT [XGTACX_site7570] | 7.75 ± 0.25 |
| TATTAATAATTAAGTTGTACATTAATTAATATACTG [XGTACX_site6994] | 7.46 ± 0.41 |
| TTTTACATATACATGTGTACATAACAAAGAATGTTT [XGTACX_site2406] | 7.88 ± 0.57 |
| CATTTGCACCCGCACACACACATAAAAAGAAAAATA [CACACA_site4350] | 10.7 ± 0.8 |

| Sequence | gcPBM binding intensity (ln) |
| --- | --- |
| AATAAAATTTGCGATGCACACAGAATAGCTAATATG [CACACA_site8983] | 7.96 ± 0.57 |
| AAATTAAAGGCATAAAAGAAAATATTTAATAAAAAA [CACACA_negctrl_site1689] | 7.71 ± 0.73 |
| ATATTTTACAAATGCACACATAATTTTTTTTTTTTT [CACACA_site2763] | 9.33 ± 0.099 |
| TATATATGCATATACATACACACATAACACATACGT [CACACA_site3833] | 8.24 ± 0.39 |
| GCCATTAATTTATACACACACATTATAACTTTTTAT [CACACA_site6492] | 8.29 ± 0.49 |
| CATAAAAATGGATACACACACATAATATATATATAT [CACACA_site3619] | 9.08 ± 0.11 |
| AATTTATAAGAATAAAGTACTAAAGATACAACTTTA [XGTACX_site7153] | 7.53 ± 0.4 |
| AAGAAAATATAAAATGCACACTATAAATTGTATATA [CACACA_site7928] | 8.73 ± 0.014 |
| TTCTGACCAATGCTATAAAATAATACAAAAGAAAAA [GTGCAC_negctrl_site3] | 7.83 ± 0.35 |
| TGTGCATAAATTTATGCACACATAAAAAAAAAAAAA [CACACA_site8954] | 11.5 ± 0.93 |
| AAAAAAAAAAATATAACACACAAAAAATTGTATCGA [CACACA_site1144] | 7.53 ± 0.26 |
| AAAAAAAAAAAAAGGTGTACATGCAAAATAAATTCT [XGTACX_site4592] | 8.56 ± 0.35 |
| AAAAATAAAATATATACATGCATATACATATTATAT [TGCATGCA_site668] | 7.87 ± 0.45 |
| ACATTTTTTTTTTTTTTTCTTTTTCTTTTTCTTTTT [CACACA_negctrl_site1295] | 7.72 ± 0.52 |
| TTTTGGCTTCTAATATTATACAAAATGGTAAGGAAA [TGCATGCA_negctrl_site169] | 7.94 ± 0.4 |
| ATTATTAAGTTTCACAAGAACATTGTTAACAATTTT [CACACA_negctrl_site1128] | 7.5 ± 0.64 |
| CATCAAGTGAATTGTTGTACTTTACATTGTTTTTAT [XGTACX_site7261] | 7.89 ± 0.69 |
| AATGAGAAGGACTGCACACTAAAATGGAAGGAGAAA [CACACA_site1575] | 8.28 ± 0.79 |
| CAATATTATAGATATACACACATAATGTGTAAAAAC [CACACA_site6631] | 7.87 ± 0.79 |
| TGCACAAAATTATGCACACACCTAAAATTAATTTTT [CACACA_site5596] | 9.98 ± 0.32 |
| TATTATATAATAAAAATTATTATTATTTGTATAAAT [CACACA_negctrl_site195] | 7.21 ± 0.42 |
| AAATACTTAACATTGGTGCATATTTGTAAAATTATT [GTGCAC_site9515] | 10.3 ± 0.55 |
| ACTACAAGGCAATACAGTACATATAAATGTCATAAT [XGTACX_site8468] | 7.85 ± 0.45 |

| Sequence | gcPBM binding intensity (ln) |
| --- | --- |
| GGAAATTTCAATATTTGTACATATATATATATATAT [XGTACX_site3222] | 9.56 ± 0.6 |
| TCATTTTAATTAAAAGTGCAAAAAATAATATAACTA [GTGCAC_site9968] | 9.9 ± 0.18 |
| TAAAATATTTCAAAGGTGCAATGATAATTTAAGACG [GTGCAC_site9609] | 10.6 ± 0.54 |
| AATTGAAAAATCAGCACACACACAAATACATACATA [CACACA_site3232] | 8.09 ± 0.4 |
| GGTCTAACAACATGCGCACACACATGAATATTCATA [CACACA_site1539] | 8.81 ± 0.49 |
| AATTGTTCTATGATTTGTACACACTTTTTTTTAAAA [XGTACX_site5984] | 8.15 ± 0.52 |
| TTTTTTTCATAAGAAGCACACAAAAAATGATAGAGA [CACACA_site8401] | 8.29 ± 0.4 |
| ATATATATTATCATTGTGCACTTATTTATATACCTT | 11.1 ± 0.15 |
| TATCATATATGAAGGTGTACGATTTATTATATAAAT [XGTACX_site7010] | 7.87 ± 0.54 |
| ATATGCACTCATTGTGCACACGCATATTACGAAAAG [CACACA_site2637] | 11 ± 0.35 |
| CTGAAATTAACAAAAGTGCATAAAAATAAAAAATAT [GTGCAC_site9652] | 10.8 ± 0.38 |
| TATGAATGTATATGTTGTACATATAAATATTTATAT [XGTACX_site1146] | 7.72 ± 0.34 |
| TATATACGCAAACACACACACACATACACCCACATA [CACACA_site1724] | 8.09 ± 0.31 |
| ATTGTGCACTTATATGCACACATTTTAGTTTTTTTT [CACACA_site2028] | 11.4 ± 0.69 |
| ATTTTTAATTTTTTCACACATATATTTAAAATAAAA [CACACA_site4799] | 7.94 ± 0.49 |
| AAAATCTAATATAATGCACACATAAAAAAAAAATCA [CACACA_site8871] | 11 ± 0.68 |
| ATCTATGATATATACACACACATGTATAAATAAATA [CACACA_site7012] | 7.75 ± 0.47 |
| ATATATGTACAAATTGTGCGCAATAATTTTGTCTTT | 9.06 ± 0.33 |
| TATAGTTTTGAAAACAAACACACAAAAAAAAAAAAA [CACACA_site1691] | 8.07 ± 0.7 |
| TATATATATTTTTGTGTGCACTATAATATGAAAATA | 11.4 ± 0.45 |
| TTTCACTACACAAATACACACAAAAATATATGTGCA [CACACA_site2632] | 7.91 ± 0.54 |
